# Reference: PMC5540273 (PLoS ONE, 2017)
# Assays:
# MRCKB = system: T1, MRCKB
# T1 construct: gene CDC42BPB
# MST1 = system: T2, MST1
# T2 construct: gene STK4
# MST3 = system: T3, MST3
# T3 construct: gene STK24
# NDR1 = system: T4, NDR1
# T4 construct: gene STK38
# 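Note: kd values determined as follow-up on hits from a single-replicate KINOMEscan panel screen.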
structure (smiles),measurement,setting,value
Cc1cccc(-c2nc(C)cc(Nc3ccncc3)n2)n1 [GSK257997],Kd,MRCKB,0.58 µM
COc1ccc2nc(-c3cccc(C)n3)nc(Nc3ccncc3)c2c1 [GSK204919],Kd,MRCKB,0.52 µM
Fc1cc(Cl)ccc1Nc1ccnc2cc(I)ccc12 [GW551191],Kd,MST1R,> 10 µM
O=C1NC(=O)C(N2CCc3ccccc32)=C1c1ccccc1Cl [SB-373598],Kd,MST1,> 10 µM
same,Kd,PAK3,> 10 µM
Nc1ncnc2[nH]c(-c3ccccc3)nc12 [AH5015],Kd,MST1,> 10 µM
same,Kd,PAK3,> 10 µM
CS(=O)(=O)c1ccc(-c2c(-c3ncn[nH]3)sc(N3CCOCC3)c2C#N)cc1,Kd,MST3,> 10 µM
CSc1nn2c(=O)cc(N3CCOCC3)nc2n1Cc1cccc(C(F)(F)F)c1C [GSK2363608],Kd,MST4,> 10 µM
same,Kd,NEK2,> 10 µM
COc1cc2ncn(-c3cc(OCC4CCCO4)c(C(N)=O)s3)c2cc1OC (stereo not drawn) [GSK204607],Kd,MYLK4,0.5 µM
Cc1ccc(NC(=O)Nc2cccc(Cl)c2)cc1-c1ccc(C(=O)Nc2ccncc2)cc1 [GSK1398468],Kd,MYO3A,> 10 µM
CC(C)(C)c1ccc(C(=O)Nc2cn3cc(Cl)ccc3n2)cc1,Kd,NDR1,> 10 µM
NC(=O)c1nnc2ccccc2c1N,Kd,NEK10,0.43 µM
CCn1c(-c2ccccn2)nc2cnccc21 [SB-736398],Kd,NEK1,> 10 µM
CCCc1ccc(S(=O)(=O)NC2CCN(c3ccnc(Nc4ccc(F)cc4)n3)C2)cc1 (stereo not drawn) [GSK1379715],Kd,NEK1,> 10 µM
O=C(O)COc1ncnc2cc(-c3ccc4[nH]ncc4c3)sc12,Kd,NEK3,0.21 µM
Cn1ccc2ncnc(Oc3ccc(Nc4nc5ccccc5[nH]4)cc3)c21,Kd,NEK4,> 10 µM
COc1ccc(CNC(=O)NC2CCN(c3ccnc(Nc4cc(OC)c(OC)c(OC)c4)n3)C2)cc1 (stereo not drawn) [GSK1379748],Kd,NEK5,0.73 µM
COc1cc(Nc2nccc(N3CCC(NC(=O)Nc4cc(C)ccc4C)C3)n2)cc(OC)c1OC (stereo not drawn) [GSK1379762],Kd,NEK5,2.3 µM
CS(=O)(=O)c1ccc(-c2nc3n(c2-c2ccncc2)CCC3)cc1 [SKF-105942],Kd,PAK6,> 10 µM
